Laboratory results taken from PubChem BioAssay AID623911 (Vanderbilt High Throughput Screening Facility, 2012).
The whole screen tested about 2,100 compounds, of which about 770 (37%) were called active. This is one part of the list. Values without a mark were called inactive.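 Rule for the calls: active = by-eye trace score of 1 for enhancers or -1 for inhibitors, so actives lie on both sides (some results past the limit were not filed as active); inactive = score 0, or 3 fluorescent, or 4 baseline rise.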

target: G protein-activated inward rectifier potassium channel 2 (Homo sapiens) + G protein-activated inward rectifier potassium channel 1 (Homo sapiens) (UniProt P48051+P48549); assay: GIRK1/2 thallium flux modulators, retest, confirmation, cell-based, HEK293 rmGlu8/hGIRK1/2, FluoZin-2 (AID 623911); conditions: HEK293 rmGlu8/hGIRK1/2, thallium flux FluoZin-2; actives lie on both sides; glutamate co-added at its EC20 level
Sequence (P48051 whole entry, looked up): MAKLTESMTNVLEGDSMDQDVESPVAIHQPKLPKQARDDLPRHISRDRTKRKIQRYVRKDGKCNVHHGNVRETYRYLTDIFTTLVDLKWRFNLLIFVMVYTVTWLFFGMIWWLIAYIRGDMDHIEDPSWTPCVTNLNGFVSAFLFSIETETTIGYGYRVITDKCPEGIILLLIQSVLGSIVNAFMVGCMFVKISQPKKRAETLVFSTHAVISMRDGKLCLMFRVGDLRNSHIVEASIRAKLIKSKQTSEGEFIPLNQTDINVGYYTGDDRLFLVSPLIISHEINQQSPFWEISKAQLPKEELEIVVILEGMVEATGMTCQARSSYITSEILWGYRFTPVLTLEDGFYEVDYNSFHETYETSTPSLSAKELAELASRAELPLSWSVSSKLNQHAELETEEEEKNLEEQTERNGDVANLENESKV
Sequence (P48549 whole entry, looked up): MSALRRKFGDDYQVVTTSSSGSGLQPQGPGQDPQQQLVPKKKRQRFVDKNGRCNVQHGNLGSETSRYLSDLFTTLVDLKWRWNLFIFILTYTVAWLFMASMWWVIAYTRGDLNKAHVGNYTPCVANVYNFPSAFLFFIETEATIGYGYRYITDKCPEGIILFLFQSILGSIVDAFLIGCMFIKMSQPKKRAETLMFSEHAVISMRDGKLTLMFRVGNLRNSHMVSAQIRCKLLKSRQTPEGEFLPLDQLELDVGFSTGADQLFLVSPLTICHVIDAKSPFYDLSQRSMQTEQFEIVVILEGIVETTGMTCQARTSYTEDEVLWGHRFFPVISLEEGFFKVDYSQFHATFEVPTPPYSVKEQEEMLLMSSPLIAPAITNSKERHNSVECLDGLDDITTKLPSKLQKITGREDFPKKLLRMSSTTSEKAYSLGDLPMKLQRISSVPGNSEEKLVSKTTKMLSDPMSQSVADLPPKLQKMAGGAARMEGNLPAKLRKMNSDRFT

SMILES	manual score
Cc1cccc2c(=O)cc(C)n(CC(=O)N3CCCCC3)c12	0
CCCCC(=O)N1CCCC(c2nc3c(nnn3Cc3cc(C)ccc3C)c(=O)[nH]2)C1 (stereo not given)	0
COC(=O)C1CCCN1C(=O)c1cccs1 (stereo not given)	0
O=C(c1cccc(F)c1)N1CCN(Cc2ccco2)CC1	0
Cc1ccccc1C(=O)N/N=C/c1ccc([N+](=O)[O-])s1	0
COc1cc(C(=O)NC2CC3CCCC(C2)N3CC(=O)Nc2ccccc2)cc(OC)c1OC (stereo not given)	-1 (active)
COc1ccc(NC(=S)SC)cc1OC	0
CC(C)(C)c1ccc(SCC(N)=O)cc1	0
CN(C)/C=C/C(=O)/C=C/c1cn(-c2ncc(C(F)(F)F)cc2Cl)c2ccccc12	0
Cc1sc2ncnc(SCc3ccco3)c2c1C	0
Cc1ccccc1Cn1cc(NC(=O)c2nc3ncccn3n2)cn1	0
CCOc1ccccc1C(=O)N1c2ccccc2Sc2ccccc21	-1 (active)
CCSc1nc(-c2ccccc2)c(C#N)c(=O)[nH]1	0
COC(=O)c1sccc1NC(=O)CSc1ccccc1NS(=O)(=O)c1ccc(Cl)cc1	0
CNC(=S)N/N=C/c1ccc(C(C)C)cc1	0
Cc1ccc(C(=O)NC(=S)Nc2ccccc2C(F)(F)F)cc1C	0
O=C(NC(=S)Nc1ccc(N2CCCCC2)c(Cl)c1)c1cccs1	0
O=C(CSc1nnnn1-c1ccc(O)cc1)Nc1cccc(S(=O)(=O)N2CCCC2)c1	-1 (active)
S=c1[nH]nc(-c2cc3c(s2)-c2ccccc2CC3)o1	1 (active)
Cc1ccccc1NC(=S)NC(=O)CCc1ccccc1	0
COc1ccc2occ(C(=O)c3ccc(N=C(C)N(C)C)cc3)c2c1	-1 (active)
Cc1ccc(C)c(OCC(=O)Nc2nc3ccc([N+](=O)[O-])cc3s2)c1C	0
Cc1cccc(OCC(O)CN2C(C)(C)CC(O)CC2(C)C)c1 (stereo not given)	0
CCc1ccc(/C=C/C(=O)c2cc(Br)ccc(=O)c2O)cc1	1 (active)
O=C(Nc1nnc(-c2ccc(Cl)cc2)o1)C1=COCCO1	0
Brc1ccc(-c2nnc3c4ccccc4nc(N4CCOCC4)n23)cc1	0
CC(C)CN1C(=O)/C(=C/c2cccs2)NC1=S	1 (active)

SMILES	manual score
Cc1ccccc1C(=O)NC(=S)NCCc1ccccc1	0
O=C(COc1ccc2ccccc2c1CN1CCOCC1)N1CCc2ccccc21	-1 (active)
O=C(Nc1nnc(-c2cccs2)o1)c1cccc(F)c1	1 (active)
O=C(CNC(=S)NC(=O)c1cccs1)c1ccccc1	1 (active)
S=C(NCCc1ccccc1)Nc1ccc(Cl)cc1Cl	-0.5
Cc1cccc(N2CCN(C(=O)c3ccc(Cl)c(S(=O)(=O)N4CCc5ccccc5C4)c3)CC2)c1C	0
CN(C)CCNC(=O)c1ccc2c(c1)N(Cc1ccc(F)cc1)CCS2	-1 (active)
CCCCn1c(O)c(N=Nc2ccccn2)c2ccccc21	0
O=C(Nc1nnc(-c2ccccc2Cl)o1)c1ccc(S(=O)(=O)N2CCCCCC2)cc1	1 (active)
CC1CC(C)CN(C(=S)Nc2ccc(SC(F)F)cc2)C1 (stereo not given)	1 (active)
COc1cccc(-c2cc(C(=O)NC3CCCC3)no2)c1	0
O=C(c1ccc(Br)o1)N1CCN(c2ccc3nnc(-c4ccc(F)cc4)n3n2)CC1	0
CC(NC(=O)C1CC=CCC1C(=O)O)C1CC2CCC1C2 (stereo not given)	0
CCCCN(C)CC(O)Cn1cc(/C=C/C(=O)c2cccs2)c2ccccc21 (stereo not given)	3
CCCCCc1nnc(NC(=O)Cc2cccs2)s1	0
Cc1cc(C)n(-c2nnc(C)n2/N=C/c2ccccc2OCc2ccccc2Cl)n1	-1 (active)
COc1cc2c(cc1NC(=O)COc1ccccc1OC)oc1ccccc12	0
c1ccc2c(NC3CCCC3)nnc(NC3CCCC3)c2c1	-1 (active)
Clc1ccc(Cc2ccc(SCc3ccccc3)nn2)c(Cl)c1	0
CCOC(=O)c1c(NC(=S)Nc2ccccc2)sc2c1CCCCC2	0
O=C(Nc1nnc(-c2cccs2)o1)c1cccc(C(F)(F)F)c1	1 (active)
O=C(c1csc2c1CCCC2)N1CCN(c2ccc(F)cc2)CC1	-1 (active)
CCN(CC)CCn1c(NC(=O)c2ccc(Cl)cc2)nc2ccccc21	0
Cc1ccc(NC(=O)Cc2c(Cl)cccc2Cl)cc1S(=O)(=O)N(C)C	1 (active)
C=C(C)C1CC=C(C)/C(=N/NC(=S)Nc2ccccc2)C1 (stereo not given)	0
CC1CCCN(C(C(=O)Nc2ccc3c(c2)OCO3)c2ccccc2)C1 (stereo not given)	-1 (active)
O=C(COc1ccc(Br)cc1Br)NC(=S)N1CCCc2ccccc21	0

SMILES	manual score
FC(F)(F)c1cnc(NNC(=S)Nc2ccc(Cl)cc2)c(Cl)c1	1 (active)
C=CCNCc1cccn1-c1sc2c(c1C#N)CCCC2	-1 (active)
CS(=O)(=O)Nc1ccc(C2=NN(C(=O)C3CCCCC3)C(c3cccs3)C2)cc1 (stereo not given)	-0.5
CCOC(=O)c1c(C)oc2ccc(O)c(CN3CCCCC3)c12	-1 (active)
CO/N=C(\Cn1ncc(N2CCCC2)c(Br)c1=O)c1ccc(Cl)cc1	-1 (active)
Cc1ccc(C)c(NC(=S)N=Nc2c(O)n(C)c3ccc(S(=O)(=O)N4CCOCC4)cc23)c1	0
O=c1c2cc(F)ccc2[nH]c(=S)n1CCCN1CCOCC1	0
Cc1ccc(-c2csc3ncnc(N4CCN(C(=O)c5ccccc5)CC4)c23)cc1	-1 (active)
CCn1c2ccccc2c2cc(/C=N/n3cn[nH]c3=S)ccc21	0
Cc1ccccc1N=Nc1ccc(O)c2ncccc12	0
O=S(=O)(c1ccc(-c2nnc(SCc3nnc(-c4ccccc4)o3)o2)cc1)N1CCCC1	0
CC1CCN(c2ccc(/C=N/n3nnnc3N)cc2[N+](=O)[O-])CC1	0
CC(=O)Nc1ccc(NC(=O)CSc2nccn2Cc2ccccc2)cc1	0
COc1ccc(-n2cc(-c3ccccc3)[nH]c2=S)cc1	0
CC(C)Cc1nnc(NC(=O)CSc2nc(=O)cc(N)n2-c2ccccc2)s1	0
C/C(CC(=O)NC(C)C)=N\NC(=O)COc1cc(C)c(Br)cc1Br	1 (active)
Cc1ncoc1C(=O)Nc1ccc(Oc2ccccc2)cc1	0.5
COc1ccc(OCCCN2CCCCCC2)cc1	0
CCc1nnc(NS(=O)(=O)c2ccc(NC(=S)NC(=O)c3ccccc3)cc2)s1	0
CCOc1ccc2nc(/N=C/c3c(C)[nH]n(-c4ccc(C)cc4)c3=O)sc2c1	1 (active)
CCNC(=S)N/N=C1\C(=O)c2cccc3cccc1c23	1 (active)
N#Cc1ccc(-c2csc(NC3=NCCCCC3)n2)cc1	-1 (active)
COC(=O)c1ccc(CSc2nc3c(c(=O)n2-c2ccc(F)cc2)SCC3)o1	0
CCCCNC(=S)N=Nc1c(O)n(Cc2ccccc2)c2ccccc12	0
CC1CCN(C(C(=O)Nc2ccc3c(c2)OCO3)c2ccccc2)CC1 (stereo not given)	-1 (active)
COC(=O)c1ccc(-n2c(C)cc(C(=O)CSc3ccc(NC(C)=O)cc3)c2C)cc1	1 (active)
C/C(=N\NC(=O)c1ccc(Cl)cc1)c1ccc(Br)s1	0.5

SMILES	manual score
Cc1ccc(/C=N/n2c(-c3cccs3)n[nH]c2=S)cc1	1 (active)
CSC1=NSC2=NC(=O)/C(=C/c3coc4ccccc4c3=O)C(=N)N12	3
COC(=O)c1ccc(NC(=S)NC(=O)c2cc(-c3ccccc3)nc3ccccc23)cc1	0
CN(C)Cc1c(O)c(Cl)cc2c3c(c(=O)oc12)CCCC3	0
Cc1cc(C)c2nc(SC(C)C(=O)NCC(=O)Nc3ccc(F)c(F)c3F)cc(C)c2c1 (stereo not given)	0
O=C(COc1ccccc1)NNC(=S)NC(=O)c1ccc(Cl)cc1Cl	1 (active)
CCOC(=O)c1c(-c2ccc(C)o2)csc1NC(=S)NC(=O)c1cccs1	0
CCCCOC(=O)c1ccc(NC(=S)NC(=O)c2c(Br)c(C)nn2C)cc1	0
Cc1cc(C)n(-c2ccc(C(=O)OCC(=O)Nc3ccc(Cl)c(S(=O)(=O)N(C)C)c3)cc2)n1	1 (active)
CCN(C(=O)CN1CCN(c2ccccc2O)CC1)c1c(N)n(Cc2ccccc2)c(=O)[nH]c1=O	0
Cc1cccc(NC(=S)NNC(=O)c2csc3c2CCCC3)c1	1 (active)
COc1ccc(-c2cc(C(F)(F)F)c3c(n2)sc2c(O)cc(=O)[nH]c23)c(OC)c1	-0.5
Cc1ccc2c(c1)NC(=O)CC(c1ccccc1)=N2	0
Cc1ccc(N2CC(C(=O)N/N=C/c3sccc3C)CC2=O)cc1 (stereo not given)	0.5
S=C1NC2=C(CCCC2)C2(CCCCC2)N1	0
O=S(=O)(Nc1cc(Cl)ccc1N1CCCCC1)c1cccs1	-1 (active)
CC(C)c1nc(=S)c2ccccc2[nH]1	1 (active)
C/C(CC(O)c1ccc2ccccc2n1)=N/O (stereo not given)	0
CC(Oc1ccc(Cl)cc1Cl)C(=O)NC(=S)N1CCc2ccccc21 (stereo not given)	1 (active)
CCC1Oc2ccc(C)cc2N(CC(=O)N(Cc2ccc(C)o2)C2CCCC2)C1=O (stereo not given)	-1 (active)
O=c1c2ccccc2[nH]c(=S)n1CCN1CCN(Cc2ccccc2)CC1	0
O=C(NC(=S)N(CCCCO)C1CCCCC1)c1sc2ccccc2c1Cl	1 (active)
Cc1ccc(-c2nc3ccccc3o2)cc1NC(=S)NC(=O)c1cc2ccccc2o1	0
CSc1nc2ccccc2cc1/C=C(\C#N)c1cccc(C)c1	0
